Measurements taken from PubChem BioAssay AID652015 (National Center for Advancing Translational Sciences (NCATS), 2013).
Inconclusive results are not listed. Calls of active or inactive are those of the source. Calls come from the whole dose curve; as a rule, active = well fitted inhibition curve with a large enough effect; inconclusive = small, poorly fitted or top-dose-only effect; inactive = no such curve, though single readings can be large or run the other way.

biological target: Coelenterazine h 2-monooxygenase (Renilla reniformis) (UniProt P27652); assay: qHTS Assay for Inhibitors of Sea Pansy Luciferase from the GSK Published Protein Kinase Inhibitor Set; conditions: purified Renilla luciferase, luminescence; series mostly up to 57.5 µM; activity change, negative = inhibition: at the top concentration
Sequence (P27652 whole entry, looked up): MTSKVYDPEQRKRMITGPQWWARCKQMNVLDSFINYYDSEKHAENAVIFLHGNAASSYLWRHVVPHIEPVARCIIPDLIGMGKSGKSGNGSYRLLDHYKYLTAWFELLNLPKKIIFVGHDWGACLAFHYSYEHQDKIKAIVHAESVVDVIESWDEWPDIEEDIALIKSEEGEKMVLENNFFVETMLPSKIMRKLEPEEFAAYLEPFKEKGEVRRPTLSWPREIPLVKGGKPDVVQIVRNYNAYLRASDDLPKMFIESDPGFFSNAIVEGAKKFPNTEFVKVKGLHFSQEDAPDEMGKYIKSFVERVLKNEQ
Method in brief: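 Purified R. reniformis luciferase (1 nM final) with 5 uM coelenterazine h in 50 mM Tris acetate pH 7.5, 100 uM NaCl, 0.01% Tween-20, 0.05% BSA. A titration, about 60 uM to 300 pM; luminescence read after about 2 min.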

Activity change, negative = inhibition, inactive:
Nc1nccc(C#Cc2cncnc2Nc2ccc(OCc3cccc(F)c3)c(Cl)c2)n1 1.01%
COc1ccc(-c2ccncc2)cc1C(N)=O 45.5%
Clc1ccc(CNc2nccc(-c3cnn4ncccc34)n2)cc1 37.5%
CS(=O)(=O)CCNCc1ccc(-c2ccc3ncnc(Nc4ccc(OCc5ccccc5)c(Br)c4)c3c2)o1 19.8%
CC1=C(C(=O)Nc2cc(Cl)c3[nH]ncc3c2)C(c2ccc(C(F)(F)F)cc2)CC(=O)N1 (configuration not stated) 14.7%
Cc1ccc(C(=O)NC2CCC2)cc1-c1ccc(C(=O)NCC2CC2)cc1 -28%
Cc1nn(C)c2cc(N(C)c3ccnc(Nc4cccc(S(N)(=O)=O)c4)n3)ccc12 17.1%
Cc1ccc(C(=O)NC(C)C)cc1-c1ccc(C(=O)NCC2CC2)cc1 26.6%
COc1cc2ncn(-c3cc(OCc4ccccc4Cl)c(C(N)=O)s3)c2cc1OC 56.4%
COC(=O)Nc1nc2ccc(Oc3cccc(NC(=O)Nc4cc(C(F)(F)F)ccc4F)c3)cc2[nH]1 40.9%
CS(=O)(=O)Nc1cccc(-c2ccc3c(NC(=O)C4CC4)n[nH]c3c2)c1 17.4%
N#Cc1c(NC(=O)CN2CCOCC2)sc2c1CCCC2 10.2%
O=C(Nc1n[nH]c2cc(-c3ccc(F)cc3)ccc12)C1CC1 46.1%
c1ccc(-c2[nH]ncc2-c2ccnc(-c3ccc(OCCn4ccnc4)cc3)c2)nc1 -9.9%
COc1cccc(-n2nc(C)c3c(NN=C(C)c4ccncc4)ncnc32)c1 22.2%
NC(=O)c1ccc(-c2nc(-c3ccc4c(c3)OCO4)c(-c3ccccn3)[nH]2)cc1 0.676%

Potency, inactive:
Nc1nccc(-c2c(-c3ccc(F)cc3)ncn2C2CCNCC2)n1
